The full ranking holds about 25,000 sequences; the median of “ln(normalized median fluorescence intensity)” is about 9.3, and the highest 2% start at about 10. Only a selection was taken, and the highest values are over-represented in it overall.
These sequences were tested on PF3D7_0420300 AP2 domain 1 (GST-tagged) (assay: gcPBM binding intensity (ln(normalized median fluorescence intensity)); higher = stronger DNA binding).
Outline: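 An Agilent 4 × 180k array of primer-extended double-stranded 36-bp intergenic genomic probes, with negative controls, was incubated for 1 h with GST-tagged P. falciparum DNA-binding domains expressed in E. coli. Alexa488 anti-GST antibody detected bound protein, scanned at 488 nm. Binding intensity is the highest Masliner-normalised natural-log median intensity across replicate spots of either probe orientation.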

| Sequence | gcPBM binding intensity (ln) |
| --- | --- |
| AAAAAAAAAAAAAACACACACACACGCATAAATATA [CACACA_site6217] | 10.1 |
| TGCAACAAAATAAACACACACACACTAACACAAAAA [CACACA_site7567] | 10.1 |
| AAAATACATGGACACACACACACACCGATATATATA [CACACA_site5885] | 10.3 |
| TATACACATAGACACACACACAAAAAAAAAAAAAAA [CACACA_site6338] | 9.73 |
| ATAATACAATTTATAACACACACACTATAATACATA [CACACA_site8338] | 9.97 |
| TTTAAAGTTTTATACACACACCAAAGTTATTCTAAT [CACACA_site6432] | 9.56 |
| AAAAAAAAATATATAAACACACATATTTATATACAC [GTGCAC_negctrl_site545] | 9.61 |
| TTTTCCCTTACAGAAAAAAAAAAATTCCTAACCCCG [CACACA_negctrl_site650] | 9.03 |
| TATATATTTATTTATAGTACACTATTTATGAAAACC [XGTACX_site3062] | 9.1 |
| TTATATTCTAGAGACACATGCGATTTTTTATTTTAT [TGCATGCA_site649] | 9.42 |
| TTTAACATAAATTAAACACACAATAAAATACATTAA [CACACA_site6699] | 9.54 |
| ATTAATTATATATATACACACACATACACCCAAATA [CACACA_site9126] | 10 |
| TACATACATACATACATACACACATATATATATATA [CACACA_site1996] | 9.45 |
| ATAATAATTAACCTATGTACATAGGAAAGTCATAAA [XGTACX_site4387] | 9.29 |
| CTATAAATGAATGTTTGTACTTAATAATAAAAGAAA [XGTACX_site3170] | 9.06 |
| GCTATAAATACAGACGCACACATATACATACAGATA [CACACA_site5778] | 9.49 |
| TTAACAAAGAAACACACACACACACCCAAAAAAAAA [CACACA_site516] | 10.2 |
| AGTATACACAGACACACACACACATATATATATATA [CACACA_site8510] | 10.2 |
| AAGAAAAACTAAAGAGTTCTGTTCATATCTCTTTGG [TGCATGCA_negctrl_site549] | 8.99 |
| TATATACCTATATACACACACATATATTATAGATAT [CACACA_site6266] | 9.82 |
| ATTCACTAAAAAATTGCATGCAATAAATTTTTTTTT [TGCATGCA_site962] | 8.91 |

| Sequence | gcPBM binding intensity (ln) |
| --- | --- |
| ACCTATATAAATTATACACACAAATATAAATATATA [CACACA_site2843] | 9.66 |
| TACACGCTAAAATACACACACACACCCACATATATA [CACACA_site4153] | 10.2 |
| ATAAAATTTTATATGGGTACATAATATAATATATAT [XGTACX_site8160] | 9.21 |
| TCATTTCACAGACACACACACACAATATATTTCCTT [CACACA_site9295] | 10.2 |
| ATTACATAACAATATACACACTATTGATTAAAGAGA [CACACA_site5602] | 9.56 |
| TGGAAAAATAGGCACACACACATATATACATATATA [CACACA_site1297] | 10 |
| AAATTAATTAAATATACACACATATATAAATATATA [CACACA_site391] | 9.38 |
| TATATATATATGTGTATACACACCTGATAAAGGTAT [CACACA_site2653] | 9.42 |
| TTTTGTTAAAAAGATGTATATTTTATAAATATTTAT [CACACA_negctrl_site101] | 8.92 |
| ATATAAATAATATAAATACACACTAAAAAAAATATA [CACACA_site542] | 9.69 |
| TATTAATTATATTTATGTACATAATCATATTATTAT [XGTACX_site7938] | 9.37 |
| AAAAAAAAAAAACATACACACATACATACATATATA [CACACA_site8222] | 9.82 |
| TTTATGGATGTGTATGCATGCCTAAATAAATATATG [TGCATGCA_site916] | 9.1 |
| TATATATATATATACACACACACCCTAAAAATATAT [CACACA_site1611] | 9.97 |
| GTTTTCTAGTGGGGGTGTACATATTTATATTTAATA [XGTACX_site8378] | 10.2 |
| AAAACAGACAAACACACACACACATATATATATATA [CACACA_site3393] | 10 |
| ACAAAAAAAAAAAAAATACACACACATAAAAAAAAA [TGCATGCA_negctrl_site333] | 9.72 |
| TATATATACACACACACATGCATGCCGATATATATA [TGCATGCA_site29] | 10.2 |
| AAAACAAATAGACACGCACACAAAAAAAAAAAAAAA [CACACA_site801] | 9.33 |
| CTTATATTAAAACACACACACGCACAAAACAGAAAT [CACACA_site1462] | 10.2 |
| CACACTAAAAGACACACACACACACGCATATAAATA [CACACA_site7874] | 10.2 |

| Sequence | gcPBM binding intensity (ln) |
| --- | --- |
| AAAAGATAATTATGCACACACACACCCAGACACAAC [CACACA_site5428] | 10.1 |
| TATACACATATATAAACACACAAAAAAAAAAAAAAA [CACACA_site7041] | 9.38 |
| AAAGAAAAATTAACATGTACAAAAATTACTTGTTCA [XGTACX_site6725] | 9.21 |
| AATGCCTTGTTGAGGTGTACTGAATGTTATTTTAAT [XGTACX_site3255] | 9.19 |
| TTAATTAAATATTATACACACAAAAAAATAATTTTA [CACACA_site96] | 9.27 |
| GGAAGGATATAACATACACACACACCCATATATATA [CACACA_site9376] | 10 |
| AAATAAAAAACAGTGGCACACATTATGTATCCACCT [CACACA_site3756] | 9.32 |
| AAAAAAAAAAAATAATGTACATATGTATTTGAGAAA [XGTACX_site3572] | 9.23 |
| AAAAAAAATTCGTGTGTGCGCATATATAATATATAA | 9.6 |
| TACATACATACATACACACACACATATATATACATA [CACACA_site853] | 10.1 |
| AAATTTGGCAAACACACACACACACCCACAGAGACA [CACACA_site4490] | 10.3 |
| TGTAAGAAATTGAGCGCACACATACATCTGTGGGAT [CACACA_site4945] | 9.55 |
| AAAAAAAAAAAACACACACACATATATATATATATA [CACACA_site732] | 9.75 |
| CACAAATATACAAATACACACAAATATACACATATA [CACACA_site7176] | 9.77 |
| AGCACAAGCACAAGCACACATTTATATATAAATACA [CACACA_site4642] | 9.42 |
| AAAAAAAAAAAACACACACACACAAATACATACACA [CACACA_site706] | 10.2 |
| TTATTACGAACTCTGCAACATATATAAATAAATAAA [CACACA_negctrl_site44] | 8.86 |
| ATTTATAAAACAGGCACACATATAATAAATTTTATA [CACACA_site2600] | 9.54 |
| AATGGAAAAATAGGCACACACACATAAATACAGATA [CACACA_site4844] | 10.3 |
| CACACCCACCAACACACACACAAAAAAAAAAAGAAA [CACACA_site500] | 9.59 |
